The results in this text go back to PubChem BioAssay (Tox21).

Inconclusive results are not listed. Calls of active or inactive are those of the source. The call rests on the fitted dose curve.
On the % scale 0 is the no-effect control and ±100 the full control effect; potency means the concentration at half of the fitted maximal effect.

The assay in a line: qHTS assay to identify small molecule antagonists of the sonic hedgehog signaling (Shh) pathway (AID 1259369). Further: nearly all actives have a fitted effect of over 45% in size. Particulars: NIH/3T3 Gli1-Luc reporter, Shh antagonist, luminescence 24 h; series mostly up to 92.4 µM; activity change, negative = inhibition: at the top concentration. An excerpt:
U.S. Tox21 Program National Center for Advancing Translational Sciences [NCATS] NIH Chemical Genomics Center [NCGC] U.S. Environmental Protection Agency [EPA] National Institutes of Environmental Health Sciences [NIEHS] National Toxicology Program [NTP] U.S. Food and Drug Administration [FDA] Tox21 Assay Overview: The sonic hedgehog (Shh) pathway is essential for normal embryonic development. Dysregulation of the Shh pathway can cause severe developmental defects in organs. Therefore chemicals that interfere with the pathway are potential developmental toxicants. A cell line designated 3T3Gli1-Luc (DMB/OARSA/CFSAN/FDA, Laurel, MD), a NIH/3T3 derived clone containing stably integrated Gli1-Luc reporter is used to detect chemical interference of the Shh pathway, by changes in the expression of the firefly Luc gene under the control of the Gli1 transcriptional response element. This cell line was used to screen Tox21 libraries for identifying and prioritizing the potential developmental toxicants that interfere Shh pathway. Conditioned medium-stimulated mode was used to screen for chemicals inhibiting Shh signaling.
Tox21 Assay Protocol Summary: 3T3 Gli1-Luc cells were dispensed at 2,000 per well in 5uL of culture medium into white solid bottom 1536-well plates (Greiner Bio-One, Monroe, NC) using a Multidrop Combi (Thermo Scientific, Waltham, MA) dispenser. The assay plates were incubated at 37 C and 5% CO2 for 4hr, and then 23nL of compounds dissolved in DMSO and positive control were transferred using a Pintool station (Wako, San Diego, CA). The compound transfer was followed by the addition of 1ul conditioned medium or assay buffer using two separate tips of Flying Reagent Dispenser (FRD, Aurora Discovery, San Diego, CA). The assay plates were incubated at 37C and 5% CO2 for 24hr. For luciferase read, 4uL of Amplite Luciferase reporter gene assay reagent (AAT Bioquest, Inc. Sunnyvale, CA) was added to each well of the assay plates using FRD and incubated at room temperature for 30min. The luminescence signal was measured using a ViewLux plate reader (Perkin Elmer, Shelton, CT).
(Quantitative high-throughput screening tests each substance at several concentrations.)
Take `Sc1nc(S)nc(S)n1`: the “activity change, negative = inhibition” value is -5.32% [at 42.5 µM] (inactive).
As to `CC(=O)Oc1cccc2c1C(=O)c1c(OC(C)=O)cc(C(=O)O)cc1C2=O`, the “activity change, negative = inhibition” value is -26.6% [at 42.5 µM] (inactive).
Same read-out and setting: to `c1ccc(CN(Cc2ccccc2)Cc2ccccc2)cc1` belongs 5.29% (inactive); to `O=C(c1ccc(Cl)cc1)c1ccc(Cl)cc1`, 0% (inactive); to `O=C(O)c1ccc2cc(O)ccc2c1`, 19.5% (inactive).
In the case of `CC(O)CN` (stereo not given), the “activity change, negative = inhibition” value was -4.72% (inactive).
For `FC(F)(Cl)C(F)(Cl)Cl`, the “activity change, negative = inhibition” value was 30.7% (inactive).
Still for that read-out and setting: with `Cc1c(-c2cccnc2)c2ccccc2n1CCCCC(=O)O` the figure was 0% (inactive); with `Cc1cc(C)n(CO)n1`, 0% (inactive).
Still for that read-out and setting: with `O=C(Nc1ccc2c(c1)Cc1ccccc1-2)C(F)(F)F` the figure was -14% (inactive); with `CCCCCCCCS`, 21% (inactive); with `C=C[Si](OCC)(OCC)OCC`, 12.6% (inactive).
With `O=c1c2ccccc2oc2ccccc12`, the “activity change, negative = inhibition” value is 3.31% (inactive).
Still for that read-out and setting: to `CCc1cnc(C(=O)O)c(C(=O)O)c1` belongs 0% (inactive); to `O=S(=O)(O)c1cc(Cl)c(Cl)cc1Cl`, -19.9% (inactive); to `CCCCCCCCCC(C)C=O` (stereo not given), -3.76% (inactive).
With `OCCOc1cccc(OCCO)c1`, the “activity change, negative = inhibition” value was 7.13% (inactive).
With `CC[C@H](NC(C)C)[C@H](O)c1ccc(O)c2[nH]c(=O)ccc12`, the “activity change, negative = inhibition” value is 8.44% [at 42.5 µM] (inactive).
Still for that read-out and setting: to `O=C(N[C@@H](Cc1ccccc1)[C@@H](O)C(=O)N1C[C@@H](O)[C@@H](O)C1)c1cc2cc(Cl)ccc2[nH]1` belongs -15.9% (inactive).
As for `Oc1ccc(CCNCCCCCCNCCc2ccccc2)cc1O`, the Potency was 9.44 µM (active).
Turning to `Cc1ccc(S(=O)(=O)NC(=O)NC2CCCC2)cc1`, the “activity change, negative = inhibition” value was 4.7% [at 42.5 µM] (inactive).
On to `CC/C=C/CCO`, for which the “activity change, negative = inhibition” value was 4.57% (inactive).
Still for that read-out and setting: to `CCCCOc1ccc(N)cc1` belongs -14.7% (inactive); to `COc1ccc(CN(CCN(C)C)c2ncccn2)cc1`, 5.29% [at 42.5 µM] (inactive).
Regarding `Cc1ccc(NC=O)c(C)c1`, the “activity change, negative = inhibition” value was 31.2% (inactive).
Regarding `O=C(O)c1ccc2c(c1)nc(C(=O)NC1CCN(C3CC3)CC1)n2Cc1cc(-c2ccc(Cl)s2)on1`, the activity change, negative = inhibition is -2.6% [at 19 µM] (inactive).
Same read-out and setting: with `C=CCCC` the figure was 13.6% (inactive); with `COc1ccc(/C(C)=C/C(=O)O)c(OC)c1`, 16.7% [at 42.5 µM] (inactive); with `CC1(C)[C@@H]2CC[C@]3(C2)[C@@H]1C(=O)CCC3(C)C`, 6.49% (inactive).
Same read-out and setting: with `CCOc1ccccc1O` the figure was 1.33% (inactive); with `COc1ccnc2c1CCCCC2S(=O)c1nc2ccccc2[nH]1` (stereo not given), -12.8% [at 42.5 µM] (inactive); with `O=C(O)c1ccc(O)c(O)c1`, 35.7% (inactive).
`CCCCC(CC)COCCC#N` (stereo not given): the “activity change, negative = inhibition” value was 0% (inactive).
On to `O=C(Nc1ccccc1)c1cc([N+](=O)[O-])ccc1Cl`, for which the Potency was 21.7 µM (active).
Regarding `CC1=C(C)C(=O)C(CCCCC#CCCCC#CCO)=C(C)C1=O`, the “activity change, negative = inhibition” value is -21.3% [at 42.5 µM] (inactive).
On the same count and under the same terms, to `C=CC(=O)NC(C)(C)C` belongs -1.32% (inactive); to `FC1(F)C(F)(F)C(F)(F)C2(F)C(F)(C1(F)F)C(F)(F)C(F)(F)C1(F)C(F)(F)C(F)(F)C(F)(F)C(F)(F)C12F` (stereo not given), 23.9% (inactive).
On to `COc1cccc([C@H](O)C2CCN(CCc3ccc(F)cc3)CC2)c1OC`, for which the Potency was 54.5 µM (active).
With `COc1cc(CNC(=O)CCCC/C=C/C(C)C)ccc1O`, the “activity change, negative = inhibition” value is -28.1% (inactive).
On to `CC(COc1ccccc1)NC(C)C(O)c1ccc(O)cc1` (stereo not given), for which the “activity change, negative = inhibition” value is 16.9% [at 42.5 µM] (inactive).
